# Measurements reported in paper PMC7862700, “An all-to-all approach to the identification of sequence-specific readers for epigenetic DNA modifications on cytosine”.
# How the values were obtained:
# Experiment in all cases: DAPPL (digital affinity profiling via proximity ligation, sequencing); 10 mM Tris-HCl pH 7.5, 50 mM NaCl, 1 mM DTT, 4% glycerol, room temperature, 30 min; GST-TFs on glutathione beads, 16-mer random dsDNA library, 0.1% formaldehyde crosslink after washing; high values mean tight binding
# [1] = molecular target: T1, FLI1 (Homo sapiens, UniProt Q01543 1-452); conditions: protein: recombinant; tags: N-terminal GST; dsDNA, one strand shown
# T1 sequence: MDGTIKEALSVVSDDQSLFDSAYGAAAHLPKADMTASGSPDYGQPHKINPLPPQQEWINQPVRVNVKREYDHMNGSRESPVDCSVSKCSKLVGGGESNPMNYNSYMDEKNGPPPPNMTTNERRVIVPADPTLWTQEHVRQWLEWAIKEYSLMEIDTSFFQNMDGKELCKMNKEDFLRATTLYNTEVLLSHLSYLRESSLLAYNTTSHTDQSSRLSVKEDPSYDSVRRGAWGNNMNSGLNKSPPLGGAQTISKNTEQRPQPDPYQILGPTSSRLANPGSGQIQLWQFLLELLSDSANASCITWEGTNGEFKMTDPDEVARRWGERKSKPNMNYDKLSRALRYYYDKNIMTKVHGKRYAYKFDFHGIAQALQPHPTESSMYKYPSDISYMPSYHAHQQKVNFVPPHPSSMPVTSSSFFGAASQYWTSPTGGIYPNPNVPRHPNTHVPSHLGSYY
# In short: (§1)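 Sequencing on an Illumina NextSeq500 followed washing, crosslinking with 0.1% formaldehyde, proximity ligation (BsaI/T4 ligase, 1 h, 37 °C) and PCR amplification of pools that had been incubated for 30 min at room temperature with 200 nmole of a random double-stranded 16-mer DNA library in Tris/NaCl/DTT/glycerol buffer. Each pool held DNA-barcoded human transcription factors, expressed in yeast as GST fusions and captured on glutathione beads, plus a tag-only sample. Binding signal is a hexamer's read frequency for a factor divided by its frequency in the tag-only sample.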
# [2] = molecular target: T2, ELK1 (Homo sapiens, UniProt P19419 1-428); conditions: protein: recombinant; tags: N-terminal GST; dsDNA, one strand shown
# T2 sequence: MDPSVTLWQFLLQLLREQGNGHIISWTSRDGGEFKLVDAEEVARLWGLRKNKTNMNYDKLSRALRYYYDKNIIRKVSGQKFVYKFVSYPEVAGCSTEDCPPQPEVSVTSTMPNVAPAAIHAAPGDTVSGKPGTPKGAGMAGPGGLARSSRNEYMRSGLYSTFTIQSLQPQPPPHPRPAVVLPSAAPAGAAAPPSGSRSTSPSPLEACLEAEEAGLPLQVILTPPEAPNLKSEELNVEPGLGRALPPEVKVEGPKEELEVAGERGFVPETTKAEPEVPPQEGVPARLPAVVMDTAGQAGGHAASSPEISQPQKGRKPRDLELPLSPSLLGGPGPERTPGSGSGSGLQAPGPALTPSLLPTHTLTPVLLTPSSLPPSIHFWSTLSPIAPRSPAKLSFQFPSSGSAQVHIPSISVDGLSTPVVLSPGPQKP
# In short: as §1
# [3] = molecular target: T3, GABPA (Homo sapiens, UniProt Q06546 1-454); conditions: protein: recombinant; tags: N-terminal GST; dsDNA, one strand shown
# T3 sequence: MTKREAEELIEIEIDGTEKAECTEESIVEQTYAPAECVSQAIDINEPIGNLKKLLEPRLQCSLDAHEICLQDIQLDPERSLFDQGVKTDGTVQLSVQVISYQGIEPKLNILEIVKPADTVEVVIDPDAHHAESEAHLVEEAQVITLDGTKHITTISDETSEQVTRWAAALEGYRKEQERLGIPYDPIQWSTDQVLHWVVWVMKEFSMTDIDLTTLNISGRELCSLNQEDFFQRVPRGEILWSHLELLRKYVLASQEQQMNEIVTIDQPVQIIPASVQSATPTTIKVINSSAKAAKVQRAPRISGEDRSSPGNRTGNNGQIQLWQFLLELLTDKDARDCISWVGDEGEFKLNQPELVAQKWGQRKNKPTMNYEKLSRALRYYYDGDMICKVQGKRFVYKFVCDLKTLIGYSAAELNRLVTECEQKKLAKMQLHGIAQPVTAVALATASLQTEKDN
# In short: as §1
# [4] = molecular target: T4, ERG (Homo sapiens, UniProt P11308 1-479); conditions: protein: recombinant; tags: N-terminal GST; dsDNA, one strand shown
# T4 sequence: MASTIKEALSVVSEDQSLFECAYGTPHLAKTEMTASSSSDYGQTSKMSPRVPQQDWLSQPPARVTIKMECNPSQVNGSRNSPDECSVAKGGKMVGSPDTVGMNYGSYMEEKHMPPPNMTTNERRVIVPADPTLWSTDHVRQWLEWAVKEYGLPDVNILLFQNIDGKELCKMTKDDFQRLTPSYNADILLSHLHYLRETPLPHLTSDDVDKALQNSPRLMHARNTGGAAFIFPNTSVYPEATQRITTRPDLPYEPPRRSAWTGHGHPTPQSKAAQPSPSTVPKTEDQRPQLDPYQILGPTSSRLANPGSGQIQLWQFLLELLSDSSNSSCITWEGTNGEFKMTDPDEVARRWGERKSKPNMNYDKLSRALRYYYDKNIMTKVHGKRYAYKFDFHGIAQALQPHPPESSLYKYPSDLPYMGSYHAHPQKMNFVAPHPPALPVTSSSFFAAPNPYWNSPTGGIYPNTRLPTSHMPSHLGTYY
# In short: as §1
# [5] = molecular target: ELF1 (Homo sapiens, UniProt P32519 1-619); conditions: protein: recombinant; tags: N-terminal GST; dsDNA, one strand shown
# ELF1, sequence (P32519 whole entry): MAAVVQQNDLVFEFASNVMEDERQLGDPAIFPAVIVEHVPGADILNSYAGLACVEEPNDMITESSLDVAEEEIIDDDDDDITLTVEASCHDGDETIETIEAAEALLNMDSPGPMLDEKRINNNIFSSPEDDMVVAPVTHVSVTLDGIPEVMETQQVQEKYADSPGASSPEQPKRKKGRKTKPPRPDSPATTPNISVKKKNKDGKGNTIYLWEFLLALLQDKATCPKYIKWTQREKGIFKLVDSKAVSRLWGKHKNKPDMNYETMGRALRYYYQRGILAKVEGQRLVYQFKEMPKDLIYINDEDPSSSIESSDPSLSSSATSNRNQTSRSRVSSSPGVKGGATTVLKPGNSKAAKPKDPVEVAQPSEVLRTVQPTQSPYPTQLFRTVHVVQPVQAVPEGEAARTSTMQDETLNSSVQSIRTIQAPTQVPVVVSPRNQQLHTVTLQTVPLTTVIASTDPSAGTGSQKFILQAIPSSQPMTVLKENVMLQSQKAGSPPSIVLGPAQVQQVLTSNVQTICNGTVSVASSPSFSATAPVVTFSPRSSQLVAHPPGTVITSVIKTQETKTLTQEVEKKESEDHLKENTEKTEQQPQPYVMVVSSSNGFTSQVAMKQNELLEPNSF
# In short: as §1
# [6] = molecular target: T5, EHF (Homo sapiens, UniProt Q9NZC4 1-300); conditions: protein: recombinant; tags: N-terminal GST; dsDNA, one strand shown
# T5 sequence: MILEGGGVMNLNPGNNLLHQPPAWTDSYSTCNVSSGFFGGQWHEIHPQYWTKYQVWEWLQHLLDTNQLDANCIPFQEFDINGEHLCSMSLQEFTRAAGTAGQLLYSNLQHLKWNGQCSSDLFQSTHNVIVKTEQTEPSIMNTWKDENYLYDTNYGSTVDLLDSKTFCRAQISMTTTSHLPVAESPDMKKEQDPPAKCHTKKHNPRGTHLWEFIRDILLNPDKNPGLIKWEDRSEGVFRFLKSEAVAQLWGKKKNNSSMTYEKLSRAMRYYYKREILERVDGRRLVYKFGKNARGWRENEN
# In short: as §1
# [7] = molecular target: SPI1 (Homo sapiens, UniProt P17947 1-270); conditions: protein: recombinant; tags: N-terminal GST; dsDNA, one strand shown
# In short: as §1
# [8] = molecular target: SPIB (Homo sapiens, UniProt Q01892 1-262); conditions: protein: recombinant; tags: N-terminal GST; dsDNA, one strand shown
# SPIB, sequence (Q01892 whole entry): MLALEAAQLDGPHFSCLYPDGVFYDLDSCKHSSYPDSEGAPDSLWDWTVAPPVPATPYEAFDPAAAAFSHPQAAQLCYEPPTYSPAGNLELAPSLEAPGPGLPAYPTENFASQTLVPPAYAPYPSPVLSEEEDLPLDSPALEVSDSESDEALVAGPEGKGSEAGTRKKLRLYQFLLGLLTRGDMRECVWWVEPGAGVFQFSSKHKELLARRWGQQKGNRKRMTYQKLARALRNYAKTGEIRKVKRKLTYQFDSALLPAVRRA
# In short: as §1
# [9] = molecular target: T6, ELK3 (Homo sapiens, UniProt P41970 1-407); conditions: protein: recombinant; tags: N-terminal GST; dsDNA, one strand shown
# T6 sequence: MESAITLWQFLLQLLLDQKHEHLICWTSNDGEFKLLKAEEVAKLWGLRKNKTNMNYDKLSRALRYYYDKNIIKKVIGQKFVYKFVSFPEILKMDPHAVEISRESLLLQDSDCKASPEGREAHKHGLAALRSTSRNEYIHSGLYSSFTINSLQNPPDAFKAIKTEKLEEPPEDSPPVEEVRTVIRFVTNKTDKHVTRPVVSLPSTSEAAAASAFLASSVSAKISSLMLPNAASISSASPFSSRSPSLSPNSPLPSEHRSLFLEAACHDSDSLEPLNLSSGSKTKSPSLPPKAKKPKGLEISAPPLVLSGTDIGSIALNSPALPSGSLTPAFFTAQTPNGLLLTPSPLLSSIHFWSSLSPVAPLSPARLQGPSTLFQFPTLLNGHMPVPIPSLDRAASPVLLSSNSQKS
# In short: as §1
# [10] = molecular target: T7, FEV (Homo sapiens, UniProt Q99581 1-238); conditions: protein: recombinant; tags: N-terminal GST; dsDNA, one strand shown
# T7 sequence: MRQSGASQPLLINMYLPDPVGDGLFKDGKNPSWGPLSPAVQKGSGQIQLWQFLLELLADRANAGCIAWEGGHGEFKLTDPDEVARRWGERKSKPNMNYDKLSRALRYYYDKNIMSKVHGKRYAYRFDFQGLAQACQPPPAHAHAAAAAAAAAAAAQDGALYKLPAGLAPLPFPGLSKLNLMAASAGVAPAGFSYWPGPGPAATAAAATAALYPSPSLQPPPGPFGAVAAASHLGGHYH
# In short: as §1
# [11] = molecular target: ETV5 (Homo sapiens, UniProt P41161 1-510); conditions: protein: recombinant; tags: N-terminal GST; dsDNA, one strand shown
# ETV5, sequence (P41161 whole entry): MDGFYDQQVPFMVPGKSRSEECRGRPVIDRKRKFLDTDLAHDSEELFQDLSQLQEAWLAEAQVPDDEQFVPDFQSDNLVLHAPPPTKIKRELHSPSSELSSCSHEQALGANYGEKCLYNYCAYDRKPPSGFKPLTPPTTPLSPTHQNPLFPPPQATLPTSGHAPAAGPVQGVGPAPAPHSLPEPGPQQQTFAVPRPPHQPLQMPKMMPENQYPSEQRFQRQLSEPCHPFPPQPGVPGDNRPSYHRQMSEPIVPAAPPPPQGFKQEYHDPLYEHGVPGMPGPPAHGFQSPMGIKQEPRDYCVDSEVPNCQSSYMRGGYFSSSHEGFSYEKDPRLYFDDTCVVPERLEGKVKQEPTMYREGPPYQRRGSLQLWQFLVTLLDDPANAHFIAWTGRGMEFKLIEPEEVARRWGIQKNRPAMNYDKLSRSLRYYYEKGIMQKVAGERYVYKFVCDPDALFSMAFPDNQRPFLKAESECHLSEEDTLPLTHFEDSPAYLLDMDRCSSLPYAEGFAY
# In short: as §1
# [12] = molecular target: HSF1 (Homo sapiens, UniProt Q00613 1-529); conditions: protein: recombinant; tags: N-terminal GST; chain copies: 3; dsDNA, one strand shown
# HSF1, sequence (Q00613 whole entry): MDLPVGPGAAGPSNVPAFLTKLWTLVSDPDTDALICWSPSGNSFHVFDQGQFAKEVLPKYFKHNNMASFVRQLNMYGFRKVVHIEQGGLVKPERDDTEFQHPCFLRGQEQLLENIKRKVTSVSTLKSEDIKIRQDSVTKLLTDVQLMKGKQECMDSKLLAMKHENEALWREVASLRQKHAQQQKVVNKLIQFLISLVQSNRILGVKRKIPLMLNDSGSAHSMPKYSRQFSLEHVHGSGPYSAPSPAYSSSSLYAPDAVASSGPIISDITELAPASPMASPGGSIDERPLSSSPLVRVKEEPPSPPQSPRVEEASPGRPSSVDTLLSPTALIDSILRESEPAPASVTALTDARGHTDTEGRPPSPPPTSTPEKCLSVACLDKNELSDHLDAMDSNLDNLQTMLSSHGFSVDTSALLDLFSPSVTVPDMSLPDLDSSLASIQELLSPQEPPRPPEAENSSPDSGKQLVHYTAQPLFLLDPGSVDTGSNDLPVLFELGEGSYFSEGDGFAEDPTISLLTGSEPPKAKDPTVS
# In short: as §1
# [13] = molecular target: T8, SPIC (Homo sapiens, UniProt Q8N5J4 1-248); conditions: protein: recombinant; tags: N-terminal GST; dsDNA, one strand shown
# T8 sequence: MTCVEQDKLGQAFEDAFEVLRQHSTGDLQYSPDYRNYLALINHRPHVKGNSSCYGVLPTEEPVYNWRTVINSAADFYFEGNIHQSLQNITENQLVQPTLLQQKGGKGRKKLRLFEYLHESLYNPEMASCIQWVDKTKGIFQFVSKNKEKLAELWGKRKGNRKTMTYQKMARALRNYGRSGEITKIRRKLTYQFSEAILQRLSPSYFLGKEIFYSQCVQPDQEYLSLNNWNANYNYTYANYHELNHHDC
# In short: as §1
# [14] = molecular target: ELF4 (Homo sapiens, UniProt Q99607 1-663); conditions: protein: recombinant; tags: N-terminal GST; dsDNA, one strand shown
# ELF4, sequence (Q99607 whole entry): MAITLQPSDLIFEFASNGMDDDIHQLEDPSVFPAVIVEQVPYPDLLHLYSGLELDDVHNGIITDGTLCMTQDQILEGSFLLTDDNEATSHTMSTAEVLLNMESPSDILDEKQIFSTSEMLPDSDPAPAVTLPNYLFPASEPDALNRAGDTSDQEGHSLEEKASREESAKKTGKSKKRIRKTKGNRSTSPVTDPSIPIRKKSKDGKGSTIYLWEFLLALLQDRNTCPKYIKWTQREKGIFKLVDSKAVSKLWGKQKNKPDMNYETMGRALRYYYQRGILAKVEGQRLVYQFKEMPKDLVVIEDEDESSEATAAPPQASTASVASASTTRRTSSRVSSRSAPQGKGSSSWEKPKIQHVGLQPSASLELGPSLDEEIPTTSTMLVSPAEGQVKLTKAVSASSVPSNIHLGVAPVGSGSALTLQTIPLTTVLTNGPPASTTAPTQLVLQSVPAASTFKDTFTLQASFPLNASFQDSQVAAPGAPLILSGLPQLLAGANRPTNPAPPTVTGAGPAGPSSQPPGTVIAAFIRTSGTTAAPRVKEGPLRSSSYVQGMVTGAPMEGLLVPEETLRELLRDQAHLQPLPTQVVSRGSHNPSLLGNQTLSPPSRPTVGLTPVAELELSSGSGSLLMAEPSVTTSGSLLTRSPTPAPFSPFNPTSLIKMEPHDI
# In short: as §1
# [15] = molecular target: T9, ELK4 (Homo sapiens, UniProt P28324-2 1-405); conditions: protein: recombinant; tags: N-terminal GST; dsDNA, one strand shown
# T9 sequence: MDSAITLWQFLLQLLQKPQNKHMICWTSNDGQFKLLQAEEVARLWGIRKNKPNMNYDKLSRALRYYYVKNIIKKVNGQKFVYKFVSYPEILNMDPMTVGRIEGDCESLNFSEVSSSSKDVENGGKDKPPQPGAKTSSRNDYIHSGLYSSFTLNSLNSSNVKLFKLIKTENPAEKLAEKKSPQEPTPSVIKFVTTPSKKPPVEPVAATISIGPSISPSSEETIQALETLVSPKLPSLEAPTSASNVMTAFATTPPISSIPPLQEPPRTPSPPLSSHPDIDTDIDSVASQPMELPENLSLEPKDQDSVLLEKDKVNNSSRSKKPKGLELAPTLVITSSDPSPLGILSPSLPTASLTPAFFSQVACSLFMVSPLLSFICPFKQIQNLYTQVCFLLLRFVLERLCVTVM
# In short: as §1
# [16] = molecular target: T10, ETV2 (Homo sapiens, UniProt O00321 1-342); conditions: protein: recombinant; tags: N-terminal GST; dsDNA, one strand shown
# T10 sequence: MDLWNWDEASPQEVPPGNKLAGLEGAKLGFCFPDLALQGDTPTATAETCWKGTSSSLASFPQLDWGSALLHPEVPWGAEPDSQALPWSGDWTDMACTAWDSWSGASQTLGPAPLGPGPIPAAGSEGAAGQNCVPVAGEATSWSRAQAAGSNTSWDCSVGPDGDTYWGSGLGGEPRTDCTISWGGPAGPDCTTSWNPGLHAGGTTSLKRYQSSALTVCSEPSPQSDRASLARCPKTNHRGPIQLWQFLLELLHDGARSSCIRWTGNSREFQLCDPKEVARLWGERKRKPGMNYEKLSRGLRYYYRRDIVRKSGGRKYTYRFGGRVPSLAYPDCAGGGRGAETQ
# In short: as §1
# [17] = molecular target: T11, ELF3 (Homo sapiens, UniProt P78545 1-371); conditions: protein: recombinant; tags: N-terminal GST; dsDNA, one strand shown
# T11 sequence: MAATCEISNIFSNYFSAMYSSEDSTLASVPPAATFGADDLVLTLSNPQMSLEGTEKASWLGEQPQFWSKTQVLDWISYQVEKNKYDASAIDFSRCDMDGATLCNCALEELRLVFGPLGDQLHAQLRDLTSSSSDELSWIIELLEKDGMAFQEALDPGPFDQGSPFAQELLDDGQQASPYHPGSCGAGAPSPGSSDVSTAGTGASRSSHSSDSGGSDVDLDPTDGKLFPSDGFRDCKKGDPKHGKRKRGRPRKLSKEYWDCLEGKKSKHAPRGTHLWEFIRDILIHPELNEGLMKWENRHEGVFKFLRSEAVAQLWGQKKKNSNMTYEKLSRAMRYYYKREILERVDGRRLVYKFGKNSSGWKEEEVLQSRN
# In short: as §1
# [18] = molecular target: CRX (Homo sapiens, UniProt O43186 1-299); conditions: protein: recombinant; tags: N-terminal GST; dsDNA, one strand shown
# CRX, sequence (O43186 whole entry): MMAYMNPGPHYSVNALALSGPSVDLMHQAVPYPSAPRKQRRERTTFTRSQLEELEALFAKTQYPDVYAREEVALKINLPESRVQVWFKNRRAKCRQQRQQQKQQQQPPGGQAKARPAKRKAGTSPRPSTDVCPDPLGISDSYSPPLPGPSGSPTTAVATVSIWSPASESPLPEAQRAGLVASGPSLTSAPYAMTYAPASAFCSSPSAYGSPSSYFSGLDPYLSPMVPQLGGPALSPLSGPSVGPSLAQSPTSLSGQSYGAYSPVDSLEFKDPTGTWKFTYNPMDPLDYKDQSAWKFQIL
# In short: as §1
# [19] = molecular target: ETV1 (Homo sapiens, UniProt P50549 1-477); conditions: protein: recombinant; tags: N-terminal GST; dsDNA, one strand shown
# ETV1, sequence (P50549 whole entry): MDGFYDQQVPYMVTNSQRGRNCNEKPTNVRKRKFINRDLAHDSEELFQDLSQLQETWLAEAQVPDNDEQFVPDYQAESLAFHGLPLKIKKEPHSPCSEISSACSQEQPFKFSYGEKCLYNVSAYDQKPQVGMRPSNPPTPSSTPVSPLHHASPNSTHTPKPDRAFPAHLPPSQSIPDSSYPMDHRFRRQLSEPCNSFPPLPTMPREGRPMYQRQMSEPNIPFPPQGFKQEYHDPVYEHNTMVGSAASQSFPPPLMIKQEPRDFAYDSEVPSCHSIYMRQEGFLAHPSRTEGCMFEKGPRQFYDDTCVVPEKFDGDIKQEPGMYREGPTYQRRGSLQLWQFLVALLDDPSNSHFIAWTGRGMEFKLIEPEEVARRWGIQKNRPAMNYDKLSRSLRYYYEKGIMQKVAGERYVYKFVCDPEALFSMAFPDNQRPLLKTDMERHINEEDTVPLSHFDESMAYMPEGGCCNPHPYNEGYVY
# In short: as §1
sequence,measurement,setting,value
CTTAAC,binding signal,[1],"1.21 fold enrichment (6-mer frequency, TF over GST control)"
same,binding signal,[2],"1.17 fold enrichment (6-mer frequency, TF over GST control)"
same,binding signal,[3],"1.28 fold enrichment (6-mer frequency, TF over GST control)"
same,binding signal,[4],"1.26 fold enrichment (6-mer frequency, TF over GST control)"
same,binding signal,[5],"1.35 fold enrichment (6-mer frequency, TF over GST control)"
same,binding signal,[6],"1.26 fold enrichment (6-mer frequency, TF over GST control)"
same,binding signal,[7],"1.32 fold enrichment (6-mer frequency, TF over GST control)"
same,binding signal,[8],"1.4 fold enrichment (6-mer frequency, TF over GST control)"
same,binding signal,[9],"1.31 fold enrichment (6-mer frequency, TF over GST control)"
same,binding signal,[10],"1.27 fold enrichment (6-mer frequency, TF over GST control)"
same,binding signal,[11],"1.26 fold enrichment (6-mer frequency, TF over GST control)"
same,binding signal,[12],"1.72 fold enrichment (6-mer frequency, TF over GST control)"
same,binding signal,[13],"1.18 fold enrichment (6-mer frequency, TF over GST control)"
same,binding signal,[14],"1.28 fold enrichment (6-mer frequency, TF over GST control)"
same,binding signal,[15],"1.34 fold enrichment (6-mer frequency, TF over GST control)"
same,binding signal,[16],"1.25 fold enrichment (6-mer frequency, TF over GST control)"
same,binding signal,[17],"1.36 fold enrichment (6-mer frequency, TF over GST control)"
same,binding signal,[18],"2.4 fold enrichment (6-mer frequency, TF over GST control)"
same,binding signal,[19],"1.14 fold enrichment (6-mer frequency, TF over GST control)"
